The full ranking holds about 18,000 sequences; the median of “log2 normalized intensity” is about 0.39, and the highest 2% start at about 6.6. What follows is part of a selection rich in the highest values, with near analogues and random picks from the rest.

Among the data in PMC10726135, “HNF4α isoforms regulate the circadian balance between carbohydrate and lipid metabolism in the liver” are binding signal values, retold here.

The test has as its target T1, HNF4alpha2 (COS-7 nuclear extract) (Homo sapiens, UniProt P41235 1-474).
T1 sequence: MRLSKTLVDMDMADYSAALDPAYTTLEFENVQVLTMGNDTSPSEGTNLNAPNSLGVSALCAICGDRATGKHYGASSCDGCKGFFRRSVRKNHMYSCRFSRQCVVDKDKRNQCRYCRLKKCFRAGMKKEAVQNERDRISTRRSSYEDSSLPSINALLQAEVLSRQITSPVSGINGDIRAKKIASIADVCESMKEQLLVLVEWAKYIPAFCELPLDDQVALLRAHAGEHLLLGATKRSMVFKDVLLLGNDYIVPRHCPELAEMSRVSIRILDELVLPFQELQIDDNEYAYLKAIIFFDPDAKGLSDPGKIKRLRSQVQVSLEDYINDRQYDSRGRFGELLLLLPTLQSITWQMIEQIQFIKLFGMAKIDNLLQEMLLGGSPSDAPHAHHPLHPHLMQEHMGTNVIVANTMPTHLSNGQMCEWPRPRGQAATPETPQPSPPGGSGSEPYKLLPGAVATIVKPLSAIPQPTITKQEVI
As to the kind of experiment: protein-binding microarray; COS-7 nuclear extract on double-stranded Agilent 4x180k PBM; binding buffer, salt, pH and temperature not given in the material; high values mean tight binding. The conditions noted are these: chain copies: 2; label: 3' end of strand 1 on the slide; dsDNA, one strand shown. An outline of the steps: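 Using CaPO4, COS-7 cells were transiently transfected with a human HNF4α isoform expression vector, and their nuclear extracts were applied to a custom Agilent SurePrint G3 4x180k double-stranded oligonucleotide array (~60 nt; ~44,000 test sequences in quadruplicate). Bound HNF4α was imaged at 2-µm resolution with an Agilent G2565CA scanner. Agilent software supplied the background-corrected, normalized gProcessedSignal that serves as the binding signal.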
As for “TACTGGGGATGGACTTTGGCCCTCAGCCCAGCCTAGGGAGATTAGAGTATCGGTCGA”, the binding signal was 8.56 log2 normalized intensity.

“AGATCATCCTGCAGTTCCTGATCTTTGACCGCCTAGGGAGATTAGAGTATCGGTCGA”: the binding signal amounted to 7.04 log2 normalized intensity.

For “TTAATAGAAGAAAGCCCTTTTTGGAATGTGGCCTAGGGAGATTAGAGTATCGGTCGA”, the binding signal was determined as 0.655 log2 normalized intensity.

With “GGAGTTGGAACGGGGGCAAGGGTCAGAGTAGCCTAGGGAGATTAGAGTATCGGTCGA”, the binding signal came to 4.26 log2 normalized intensity.

As for “CTATTATGCCTTGACTTCAAATCATACTGAGCCTAGGGAGATTAGAGTATCGGTCGA”, the binding signal was 0.897 log2 normalized intensity.

For “GATGATCATGGCTCACTGCACCTTGACCTCGCCTAGGGAGATTAGAGTATCGGTCGA”, the binding signal was determined as 7.34 log2 normalized intensity.

Consider “TCCTCCCCTCCCCTCCCCCCACTCAAAATAGCCTAGGGAGATTAGAGTATCGGTCGA”, for which the binding signal stood at 6.79 log2 normalized intensity.

For the sequence “AAGCTCTGGAGTCCAAAGGTCAGCAAGCCTGCCTAGGGAGATTAGAGTATCGGTCGA”, the binding signal is 7.73 log2 normalized intensity.

Turning to “TATGACCAGTGTGTTGTGCTGACCTCCTGTGCCTAGGGAGATTAGAGTATCGGTCGA”, the binding signal is 3.19 log2 normalized intensity.

As to “GAGAGAGAGAGAGGTGGGCAAAGGTCTCAAGCCTAGGGAGATTAGAGTATCGGTCGA”, the binding signal worked out at 2.55 log2 normalized intensity.

In the case of “TTTGAAAGAAAGAGACCTTTACCCTGACCTGCCTAGGGAGATTAGAGTATCGGTCGA”, the binding signal was 3.55 log2 normalized intensity.

As for “CAGTGGTAACCACAGTACTGTCTTTTTGCCGCCTAGGGAGATTAGAGTATCGGTCGA”, the binding signal is -0.854 log2 normalized intensity.

For “TGGGCTCCTGCCTTGGAGAAGTGAACTTTGGCCTAGGGAGATTAGAGTATCGGTCGA”, the binding signal was determined as 4.34 log2 normalized intensity.

For “CCTTTGAGGAGGCCTTTCCTGACCCCTCCTGCCTAGGGAGATTAGAGTATCGGTCGA”, the binding signal was determined as 4.34 log2 normalized intensity.

“GGTATGTTTGTGATATTGTGAAATATATATGCCTAGGGAGATTAGAGTATCGGTCGA”: the binding signal was 2.03 log2 normalized intensity.

In the case of “CTTTGAGAAAGCAAAGTCCCTGGGGACAGGGCCTAGGGAGATTAGAGTATCGGTCGA”, the binding signal is -0.0595 log2 normalized intensity.

As for “CTGCCCTTTGGAACCTGCCCTCTGTCCCATGCCTAGGGAGATTAGAGTATCGGTCGA”, the binding signal is 4.15 log2 normalized intensity.

In the case of “GCCCCAGCTCGCTCAGCTGGTTGCCCCTTTGCCTAGGGAGATTAGAGTATCGGTCGA”, the binding signal was 4.14 log2 normalized intensity.

For “AATGATGATGACTTTTGACCCCAGGGGAAAGCCTAGGGAGATTAGAGTATCGGTCGA”, the binding signal was determined as 5.51 log2 normalized intensity.

On to “CTTGACGCTAACTTCCAGATCAAAGGACATGCCTAGGGAGATTAGAGTATCGGTCGA”, for which the binding signal worked out at 0.608 log2 normalized intensity.

Regarding “GCCAAGCTCTGGGCTAGTCCCTGAGTATTAGCCTAGGGAGATTAGAGTATCGGTCGA”, the binding signal came out at -0.902 log2 normalized intensity.

With “TCCCTATGTTGTCCCTGCCCTTTGTCCAGGGCCTAGGGAGATTAGAGTATCGGTCGA”, the binding signal is 3.89 log2 normalized intensity.

With “TCCTTCAGCGTGAACTTTGACATGAGAGAAGCCTAGGGAGATTAGAGTATCGGTCGA”, the binding signal came to 3.66 log2 normalized intensity.

With “ACACACACATTGCAGTATGCCCCCCCACCCGCCTAGGGAGATTAGAGTATCGGTCGA”, the binding signal came to 6.13 log2 normalized intensity.

Take “TACACCTGGGGGCTTCCCAACTCCATTATCGCCTAGGGAGATTAGAGTATCGGTCGA”: the binding signal was found to be -0.261 log2 normalized intensity.

As to “TAATTCTTCTTTGAAAGTTTGGTGGACTTTGCCTAGGGAGATTAGAGTATCGGTCGA”, the binding signal was 6.32 log2 normalized intensity.

For the sequence “GTGACCTTTGACCTCTGGCCTTTGCAGTTAGCCTAGGGAGATTAGAGTATCGGTCGA”, the binding signal is 8.21 log2 normalized intensity.

For “GGCCAGGTGGGCTGCTCCCAGTGCCCTTTGGCCTAGGGAGATTAGAGTATCGGTCGA”, the binding signal was 3.73 log2 normalized intensity.

For the sequence “CTGAGGAAGTGCTGACCTTTGGTCTAAACCGCCTAGGGAGATTAGAGTATCGGTCGA”, the binding signal stood at 6.27 log2 normalized intensity.

Take “ATACCCATTCACATGACCTTTGTCCGTTCCGCCTAGGGAGATTAGAGTATCGGTCGA”: the binding signal is 7.01 log2 normalized intensity.

Regarding “CTTGTCCTTGACCCTTCCTCCCATTTGCTGGCCTAGGGAGATTAGAGTATCGGTCGA”, the binding signal is 2.29 log2 normalized intensity.

Turning to “GGGCATGGACTTTGGAATTAAGGAGATTTGGCCTAGGGAGATTAGAGTATCGGTCGA”, the binding signal was 4.96 log2 normalized intensity.

For “CTTATCTACTTTAAGATTTGACCCTTGGCCGCCTAGGGAGATTAGAGTATCGGTCGA”, the binding signal is 7.08 log2 normalized intensity.

On to “GAGCAGGGTATCAGTTGAACAGAATAGAGGGCCTAGGGAGATTAGAGTATCGGTCGA”, for which the binding signal was -0.996 log2 normalized intensity.

Take “TGGGCACTGTCCTAGGTGCTGAAGATGCAAGCCTAGGGAGATTAGAGTATCGGTCGA”: the binding signal was -0.724 log2 normalized intensity.

In the case of “TGAATTCTGCAGCAGATGGCCAGCCTTTGGGCCTAGGGAGATTAGAGTATCGGTCGA”, the binding signal is -0.936 log2 normalized intensity.

“AATTTTCTCTGTATACTTGTCTTATCAGCAGCCTAGGGAGATTAGAGTATCGGTCGA”: the binding signal is 0.598 log2 normalized intensity.

Turning to “AAAGGGGAAAAGGTCAAATACCAAAATGTGGCCTAGGGAGATTAGAGTATCGGTCGA”, the binding signal is 1.8 log2 normalized intensity.

For “CCTGAGAGGCCAGTTTGACCTTTGCATTCTGCCTAGGGAGATTAGAGTATCGGTCGA”, the binding signal was determined as 7.56 log2 normalized intensity.

Turning to “TACATTGAACTTTGAACACCTCTTCTTTCTGCCTAGGGAGATTAGAGTATCGGTCGA”, the binding signal came out at 4.75 log2 normalized intensity.

In the case of “GAGGTGGGCCCAGGGTTCTCTGTGACCTTTGCCTAGGGAGATTAGAGTATCGGTCGA”, the binding signal worked out at 6.79 log2 normalized intensity.

In the case of “TGAGTCTGGTGTTTCCCTGTTTGCTTCTGCGCCTAGGGAGATTAGAGTATCGGTCGA”, the binding signal amounted to 0.819 log2 normalized intensity.

Regarding “TGGAAGTCGCCGTGAGGTTATTTGCAGACTGCCTAGGGAGATTAGAGTATCGGTCGA”, the binding signal is 0.0984 log2 normalized intensity.

As to “TGAGAATCTGACCTTTGGTTAACTTCTTAAGCCTAGGGAGATTAGAGTATCGGTCGA”, the binding signal is 4.02 log2 normalized intensity.

“CCCTCTGAGTGTTTGACCTTTCACCCAGAAGCCTAGGGAGATTAGAGTATCGGTCGA”: the binding signal is 6.42 log2 normalized intensity.
